Source: PubChem BioAssay
Only a selection was taken, and hits are over-represented in it overall.
Dicer processing: inhibitors of Dicer pre-microRNA processing, primary screen, biochemical, cat-ELCCA, chemiluminescence. cat-ELCCA pre-miR-21 Dicer processing; stronger effect = higher value. AID 1347074, 2019. Endoribonuclease Dicer (Homo sapiens), Q9UPY3. z-score at 25 µM. actives 6% (n = 47,000); in the data active = z-score above about 3, passing the limit was not always enough;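 note: plate controls were vehicle for no effect and no enzyme for full effect; higher signal means more uncleaved substrate so more Dicer inhibition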
Target sequence (Q9UPY3 whole entry, looked up): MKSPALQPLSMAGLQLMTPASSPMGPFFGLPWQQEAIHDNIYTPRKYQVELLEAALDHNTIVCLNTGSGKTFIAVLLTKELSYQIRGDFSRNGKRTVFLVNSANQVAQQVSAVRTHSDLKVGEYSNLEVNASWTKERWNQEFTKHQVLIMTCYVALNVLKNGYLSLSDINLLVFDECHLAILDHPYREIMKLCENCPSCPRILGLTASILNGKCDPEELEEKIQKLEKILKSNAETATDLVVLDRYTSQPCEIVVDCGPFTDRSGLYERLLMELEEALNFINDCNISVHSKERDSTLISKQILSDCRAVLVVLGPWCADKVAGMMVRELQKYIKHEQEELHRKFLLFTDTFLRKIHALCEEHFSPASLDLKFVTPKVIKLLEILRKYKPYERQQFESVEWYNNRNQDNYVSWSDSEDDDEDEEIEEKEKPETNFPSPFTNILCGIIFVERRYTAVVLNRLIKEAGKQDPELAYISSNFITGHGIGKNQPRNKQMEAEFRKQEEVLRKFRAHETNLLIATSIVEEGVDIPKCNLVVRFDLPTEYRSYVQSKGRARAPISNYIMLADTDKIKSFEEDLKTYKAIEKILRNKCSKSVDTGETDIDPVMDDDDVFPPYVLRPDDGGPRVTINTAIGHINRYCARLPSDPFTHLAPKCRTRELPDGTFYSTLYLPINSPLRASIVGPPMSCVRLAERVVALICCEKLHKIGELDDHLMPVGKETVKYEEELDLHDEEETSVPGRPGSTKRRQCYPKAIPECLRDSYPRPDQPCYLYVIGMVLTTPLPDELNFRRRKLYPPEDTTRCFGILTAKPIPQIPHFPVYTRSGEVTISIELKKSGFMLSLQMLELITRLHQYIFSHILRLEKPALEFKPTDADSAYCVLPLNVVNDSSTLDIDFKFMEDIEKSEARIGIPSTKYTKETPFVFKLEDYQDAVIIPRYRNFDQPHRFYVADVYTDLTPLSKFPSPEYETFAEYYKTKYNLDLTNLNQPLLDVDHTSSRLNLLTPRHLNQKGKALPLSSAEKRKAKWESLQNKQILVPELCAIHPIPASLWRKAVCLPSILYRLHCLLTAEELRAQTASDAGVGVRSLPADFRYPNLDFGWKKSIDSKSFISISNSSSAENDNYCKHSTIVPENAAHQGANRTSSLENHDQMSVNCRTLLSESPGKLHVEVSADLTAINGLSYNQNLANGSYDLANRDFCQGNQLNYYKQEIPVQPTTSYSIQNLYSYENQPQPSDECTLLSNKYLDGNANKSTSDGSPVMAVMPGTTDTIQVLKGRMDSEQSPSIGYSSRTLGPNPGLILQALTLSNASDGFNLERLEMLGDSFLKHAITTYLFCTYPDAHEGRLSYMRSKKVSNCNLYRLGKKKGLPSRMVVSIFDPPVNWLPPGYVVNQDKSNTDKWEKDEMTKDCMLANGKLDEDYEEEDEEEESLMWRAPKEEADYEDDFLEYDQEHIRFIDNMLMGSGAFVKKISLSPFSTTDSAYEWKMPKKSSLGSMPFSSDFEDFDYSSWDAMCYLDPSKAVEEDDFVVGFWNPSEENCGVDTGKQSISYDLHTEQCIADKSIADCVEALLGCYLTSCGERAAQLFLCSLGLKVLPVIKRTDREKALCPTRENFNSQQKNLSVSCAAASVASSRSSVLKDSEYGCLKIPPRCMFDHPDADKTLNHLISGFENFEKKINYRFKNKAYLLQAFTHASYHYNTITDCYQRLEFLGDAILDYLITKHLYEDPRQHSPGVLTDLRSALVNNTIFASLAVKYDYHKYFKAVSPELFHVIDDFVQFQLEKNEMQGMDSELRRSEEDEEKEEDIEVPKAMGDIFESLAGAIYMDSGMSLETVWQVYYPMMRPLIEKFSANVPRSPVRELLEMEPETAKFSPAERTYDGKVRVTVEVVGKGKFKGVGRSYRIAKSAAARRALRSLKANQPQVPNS
The depositor's hits bear a star; ! = not active in a repeat.

SMILES | Dicer processing
Cc1cc(OC(CN(C)C)CN(C)C)nc2ccccc12 | 1.3
CC(CC(=O)O)S(=O)(=O)c1ccc(Cl)cc1 (stereo not drawn) | -0.16
Cc1ccc(C2CN=NC23C(=O)c2ccccc2OC3c2ccccc2)cc1 (stereo not drawn) | 1.2
O=C(COc1ccccc1SCc1ccc(Cl)cc1)NNC(=O)c1ccc(Cl)cc1 | 0.38
C=CCOC(=O)C1=C(C)NC2=C(C(=O)CCC2)C1c1cccc(F)c1 (stereo not drawn) | -0.43
CCOC(=O)c1oc2nc(-c3ccccc3)cc(-c3ccccc3)c2c1N | -2.3
O=C(NCCCn1ccnc1)c1sc2ccccc2c1Cl | -0.58
Cc1ccc(S(=O)(=O)Nc2sc3c(c2C(=O)O)CCCC3)cc1 | -0.16
Cc1ccc(-c2nc(-c3ccccn3)no2)c(Cl)c1 | -0.73
Cc1nnc2c(N3CCN(Cc4ccccc4)CC3)nc3ccccc3n12 | -0.28
Cc1cccn2cc(-c3ccc(F)cc3)nc12 | 0.34
O=c1sn(-c2ccc([N+](=O)[O-])cc2Cl)c(=O)n1CC1CC1 | -0.95
O=C(NCCCCO)OCC1c2ccccc2-c2ccccc21 | -0.56
Nc1cccc(NC(=O)c2ccccc2O)c1 | 5.9*
C=CCN1C(=O)C2(/C(=C(/O)c3ccc(OC)cc3)C(=O)C(=O)N2CCCN(C)C)c2ccccc21 (stereo not drawn) | 3.6*
Cc1ccc(N=C(C#N)C2=C(O)c3ccccc3C2=O)c(Cl)c1 | -1.8
Cn1cnc2c1c(=O)n(CC(O)CN1CCN(CCO)CC1)c(=O)n2C (stereo not drawn) | 1.3
C=CCOC(=O)c1sc(NC(=O)c2sc3ccccc3c2Cl)nc1C | 0.79
CCOC(=O)C1(C)C=C(Nc2ccc(OC)cc2)C(=O)N1c1ccc(OC)cc1 (stereo not drawn) | 0.34
Cn1nc(-c2ccccc2)cc1NC(=O)Nc1ccc(F)cc1 | 3.6*
COCCNC(=O)c1cc2n(n1)C(C(F)(F)F)CC(c1ccco1)N2 (stereo not drawn) | -0.64
CCCn1c(Cc2ccccc2)nc2ccccc21 | 0.88
CCOC(=O)Cn1nc2n(c1=O)-c1ccccc1SC2 | -0.85
CCCN1C(=O)C(O)(CC(=O)c2c(C)coc2C)c2ccccc21 (stereo not drawn) | 0.41
Cc1cc(C)c2oc(-c3ccc(C)c(N)c3)nc2c1 | 3.2*
SMILES | Dicer processing
O=[N+]([O-])c1ccccc1S(=O)(=O)N1c2ccccc2OC1c1ccc(Cl)c(Cl)c1 (stereo not drawn) | 0.45
CCOC(=O)C1=C(C)NC2=C(C(=O)CCC2)C1c1cc2c(cc1Cl)OCO2 (stereo not drawn) | 0.09
O=C(Nc1ccc(Cl)cc1)c1cc2sccc2s1 | -0.07
CCc1ccc(C(=O)/C=C/SC(=NC#N)SC)cc1 | 0.17
COc1ccc2c(-c3ccc(Cl)cc3)c(C)oc2c1 | -0.28
OC1=CONN1c1cccc2ncccc12 | 3.2*
Cn1c(C(=O)N/N=C/c2ccccc2Cl)cnc1SCc1ccc(Cl)cc1 | 0.03
Cc1ccc(C(=O)CC2(O)C(=O)N(CCc3ccccc3)c3ccc(Br)cc32)o1 (stereo not drawn) | 2.5
Cn1c(=O)c2c(nc3n(Cc4ccc(F)cc4)c(-c4ccc(Cl)cc4)cn23)n(C)c1=O | 0.31
CCOc1cc(C(Nc2cc(C)ccn2)c2ccc3cccnc3c2O)ccc1OC (stereo not drawn) | -0.73
Cc1nc(C(F)(F)F)ccc1C(=O)Oc1ccc2c(c1)OCO2 | -0.52
O=C(NC1CCCC1)c1nn2c(c1Cl)NC(c1ccccc1)CC2C(F)(F)F (stereo not drawn) | -0.2
Clc1ccc(C2N(Cc3ccccc3)CCC3CCCCN32)cc1 (stereo not drawn) | -0.45
Cc1cccc(C(=O)Oc2ccc3oc(=O)sc3c2)c1 | 5.5*
Nc1c(Cl)cc(C(=O)Nc2cc(Cl)cc(Cl)c2)cc1Cl | -0.38
CCOC(=O)c1cnc(Nc2ccccc2)nc1C(F)(F)F | -0.23
CCOc1ccc(NC(=O)/C=N/O)cc1 | 2.1
Cc1ccc(C2SCCN2S(C)(=O)=O)cc1 (stereo not drawn) | -0.49
CCC12CN3CC(CC)(CN(C1)C3c1ccc(O)cc1O)C2=O (stereo not drawn) | 0.45
CC(C)(C)OC(=O)N[C@@H](Cc1ccccc1)C(=O)NNC(=S)NCC1CC1 | 2.1
Cc1cc(Nc2ccc(C)c(Br)c2)n2ncnc2n1 | -0.51
CCOC(=O)C(NC(=O)c1cccc(C)c1)(Nc1ccc(C)cn1)C(F)(F)F (stereo not drawn) | -1.9
Cc1ccc(C(=O)CSc2nnc(-c3ccc4ccccc4c3)n2C)cc1 | -0.36
CC1CC(NC(=S)Nc2ccc(I)cc2F)CC(C)(C)C1 (stereo not drawn) | 1
S=C(NC1CCCCC1)C(=S)NC1CCCCC1 | -1.1
SMILES | Dicer processing
CCCCOc1ccc(C2c3c(oc4ccccc4c3=O)C(=O)N2c2nncs2)cc1OCC (stereo not drawn) | -0.3
O=C(COc1ccc(Br)cc1)Nc1nccs1 | 0.87
O=C1CCCc2c1cc(C(=O)O)c(=O)n2-c1ccccc1 | 3.7*
O=C1ON(c2ccccc2)C(c2ccc3c(c2)OCO3)N1c1ccccc1 (stereo not drawn) | 3.2*
Cc1ccc(C2=NC(C(F)(F)F)(C(F)(F)F)N=C(N(C)C)O2)cc1 | 3.7*
COc1ccc(NC(=O)c2c(NC(=O)c3ccco3)sc3c2CCC3)cc1 | 3.3*
Cc1cc(C)c(C(=O)Nc2ccccc2)c(CC(C)(C)C(=O)O)c1 | 4.7*
CNC(=O)c1cnn(-c2c(Cl)cc(Cl)cc2Cl)c1C | -1
CCOC(=O)c1cc(S(=O)(=O)C(C)C)c(SC)s1 | 3.8*
Cc1ccnc(NC(c2ccc(N(C)C)cc2)c2ccc3ccc(C)nc3c2O)c1 (stereo not drawn) | 1
CSc1nnc2c(n1)OC(c1ccc(O)c(O)c1)Nc1ccccc1-2 (stereo not drawn) | 4.4*
CNc1nc2c(N)ncnc2n1[C@H]1O[C@@H](CO)[C@H](O)[C@@H]1O | -0.07
O=C(OCc1nc2ccccc2s1)c1ccc([N+](=O)[O-])o1 | -0.88
CC(C)c1ccc(S(=O)(=O)N(C(=O)c2cccnc2)c2ccc3oc(=O)sc3c2)cc1 | 2.7
COc1ccc(C)cc1NC(c1cccnc1)c1ccc2cccnc2c1O (stereo not drawn) | 2.3
CCOC(CN(c1ccc(F)cc1)S(=O)(=O)c1ccc(F)cc1F)OCC | -2.1
OC(CNCc1ccco1)COc1ccccc1 (stereo not drawn) | 2.8
Cc1nc2ccccc2c(C(=O)O)c1N | -2.8
C=CCOc1ccc(C2N3CC4(C(C)C)CN2CC(C(C)C)(C3)C4=O)cc1 (stereo not drawn) | 1.4
NC(=O)Cc1ccccc1Br | 0.86
S=C(NNc1ccccc1)Nc1c(Cl)cccc1Cl | -2.6
Cc1ccc(N2C(=O)SC(Nc3ccccc3C(=O)O)C2=O)cc1C (stereo not drawn) | 0.26
Cn1c(=O)n(C)c2cc(S(=O)(=O)N3CCCC3)ccc21 | 3.5*
Clc1ccc(OCOc2ccc(Cl)cc2)cc1 | -0.52
CS(=O)(=O)c1sc(Cl)c(-c2ccc(Cl)cc2)c1C#N | -8
CS(=O)(=O)/C(C#N)=C/c1c(-c2ccccc2)nc2n1CCS2 | 1.5
